Our source for the growth values is PubChem BioAssay (NCI).

Structures are written as SMILES. Compounds without any hit were thinned out: in the full panel of roughly 83,000, 20% have a hit.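 Treatment: one concentration, 48 hours, 96-well format. Scoring: percent growth, with anything below 10 considered active.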 Values without a mark were called inactive. Active and inactive are the calls of the source.

Holding throughout (assay): NCI-60 one-dose screen, 48 h (100 = growth as untreated, 0 = no growth, -100 = all killed)
Holding throughout (conditions): 10 µM unless noted

Assay [1] deals with HCT-15 colon.
Assay [2] concerns HT29 colon.
Assay [3] has as its system SNB-75 CNS.
In assay [4] the test system is SNB-19 CNS.
In assay [5] the test system is U251 CNS.
Assay [6] concerns PC-3 prostate.
In assay [7] the test system is SK-MEL-5 melanoma.
Assay [8] deals with UACC-62 melanoma.
Assay [9] concerns SK-MEL-28 melanoma.
Assay [10] relates to SK-MEL-2 melanoma.
The test system of assay [11] is EKVX NSCLC.
Assay [12] relates to SN12C renal.
Assay [13] concerns UO-31 renal.
Assay [14] has as its system TK-10 renal.
In assay [15] the test system is ACHN renal.
Assay [16] has as its system CAKI-1 renal.
Assay [17] concerns A498 renal.
Assay [18] has as its system CCRF-CEM leukemia.
Assay [19] deals with MOLT-4 leukemia.

As for `COc1cccc(COc2ccc(NC(=O)Nc3ccc(Cl)c(C(F)(F)F)c3)cc2)c1`, the growth is 11.8% in [1]; 43.5% in [2]; 32.1% in assay [3]; 24.6% in assay [4]; 31.8% in [5]; 16.3% in assay [6]. In addition, the growth was -77% (active) in assay [7]; 38% in assay [8]; 69.6% in assay [9]; 51.5% in assay [10]; 35.2% in [11]; 33% in [12]. Moreover, the growth is 7.91% (active) in assay [13]; 45.1% in [14]; 11.2% in assay [15]; 24.2% in assay [16]; 35.3% in assay [17]; 34.1% in assay [18]. The growth in assay [19] is 28.1%.
In the case of `O=C(O)c1ccc(-c2ccc(/C=N/NC(=O)c3[nH]c4ccc(Br)cc4c3-c3ccccc3)s2)cc1`, the growth in assay [1] was -34.6% (active); in [2], -7.12% (active); in assay [3], -11.3% (active); in assay [4] it was 14.4%; in assay [5], 14.5%; in assay [6], 18.7%. Also, the growth in [7] is -49.6% (active); in assay [8], -51.9% (active); in assay [9], 11.9%; in assay [10], -43% (active); in assay [11], 13.3%; in [12], 11.5%. Also, the growth in assay [13] was 24.7%; in [14] it was 22.8%; in assay [15] it was 14.2%; in [16] it was 20%; in assay [17], 40%; in [18] it was 7.68% (active). Moreover, in assay [19], the growth is 10.7%.
Turning to `COc1cc(CNC(=O)/C=C/c2ccc3c(c2)OCO3)ccc1OCc1cn(-c2ccc([N+](=O)[O-])cc2)nn1`, the growth in assay [1] is 97.3%; in assay [2], 121%; in [3], 106%; in assay [4], 86.5%; in [5], 96.2%; in [6], 103%. Further, the growth in [7] was 89.3%; in assay [8] it was 78.9%; in [9], 99.9%; in assay [10], 118%; in [11] it was 71.5%; in assay [12] it was 82.6%. Also, the growth was 78.2% in assay [13]; 106% in assay [14]; 90.5% in assay [15]; 64.3% in assay [16]; 113% in [17]; 99.5% in [18]. The growth in assay [19] is 72.4%.
As for `COc1cc(NC(=O)c2cccc(C3CCc4c(cc(OC)c(OC)c4OC)O3)c2)cc(OC)c1OC` (configuration not stated), the growth in assay [1] was 7.46% (active); in assay [2], 3.59% (active); in [3] it was 11.5%; in [4], 27.1%; in assay [5], 13.5%; in assay [6] it was 18.2%. Further, the growth is -58% (active) in assay [7]; -28.6% (active) in assay [8]; 38.9% in assay [9]; -1.8% (active) in [10]; 35.3% in assay [11]; 13.2% in [12]. For the same molecule, the growth in assay [13] is 3.46% (active); in assay [14] it was 56.6%; in assay [15], 17.3%; in [16] it was 14.8%; in assay [17], 112%; in [18] it was 18.1%. Also, the growth in assay [19] is 11.8%.
Consider `COc1cc(-c2cc(-c3cccc(OCC(=O)O)c3)[nH]c(=O)c2C#N)cc(OC)c1OC`, for which the growth in assay [1] was 100%; in assay [2], 112%; in [3] it was 116%; in assay [4], 92.3%; in assay [5], 113%; in assay [6], 97.6%. The growth in assay [7] was 99.7%; in assay [8], 95.5%; in assay [9] it was 102%; in assay [10], 132%; in assay [11], 91.8%; in [12], 102%. Further, the growth was 81.8% in assay [13]; 102% in assay [14]; 97% in assay [15]; 82.2% in [16]; 101% in assay [17]; 93.7% in assay [18]. Besides, the growth in assay [19] was 85.9%.
As for `NS(=O)(=O)c1ccc(NNC(=O)CCC(=O)c2ccccc2)cc1`, the growth was 104% in assay [1]; 104% in [2]; 91.9% in assay [3]; 98.3% in assay [4]; 101% in assay [5]; 97.6% in assay [6]. Further, the growth in assay [7] was 99.1%; in [8] it was 99.9%; in [9], 112%; in [10] it was 107%; in assay [11], 103%; in assay [12], 92.5%. Also, the growth in assay [13] is 84%; in assay [14], 109%; in assay [15], 101%; in assay [16], 90.2%; in [17], 94.2%; in assay [18], 75.1%. Besides, the growth in assay [19] is 89.8%.
Consider `COc1ccc2[nH]c(O)c(N=NC(=O)COc3ccc(NC(=O)Nc4ccccc4)cc3)c2c1`, for which the growth was 108% in assay [1]; 52.4% in assay [2]; 31.6% in assay [3]; 14.6% in assay [4]; -4.75% (active) in assay [5]; 40.5% in assay [6]. Further, the growth was 69.7% in assay [7]; 10.1% in assay [8]; 8.57% (active) in assay [9]; 43.6% in assay [10]; 65.4% in assay [11]; 25% in [12]. Besides, the growth in [13] is 94.5%; in [14], 113%; in assay [15], 94.2%; in assay [16], 82.5%; in [17], 71.7%; in assay [18], 77.9%. Further, the growth in [19] is 77.1%.
Consider `Cc1c(C(=O)NNC(=O)c2ccc(Cl)cc2)nnn1-c1ccc(Br)cc1`, for which the growth in assay [1] is 98.3%; in assay [2] it was 96.4%; in [3], 90.6%; in assay [4], 97%; in assay [5], 112%; in assay [6], 99.9%. Moreover, the growth in assay [7] is 97.7%; in [8], 90.5%; in assay [9], 95.7%; in assay [10], 107%; in [11] it was 99.4%; in assay [12], 102%. For the same molecule, the growth in [13] was 75.9%; in assay [14], 95.4%; in assay [15], 102%; in [16], 87.9%; in assay [17], 139%; in assay [18] it was 90.3%. Moreover, in [19], the growth was 85.4%.
